From PubChem BioAssay (NCI)
Compounds without any hit were thinned out: in the full panel of roughly 83,000, 20% have a hit.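 Treatment: one concentration, 48 hours, 96-well format. Scoring: percent growth, with anything below 10 considered active.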 Calls of active or inactive are those of the source.

Tested on: HCC-2998 colon
Experiment: NCI-60 one-dose screen, 48 h (100 = growth as untreated, 0 = no growth, -100 = all killed)
Conditions: 10 µM unless noted

Structure (SMILES)	growth
CC(c1ccccc1)n1ccnc1CO (stereo not given)	90.6% (inactive)
Cn1c(COC(=O)N2CCCCC2)nc2c(N3CCOCC3)nc(-c3ccccc3)nc21	-76.4% (active)
Clc1nc(Nc2ccccc2)nc(Nc2ccccc2)n1	93.3% (inactive)
COc1cc2c(cc1[N+](=O)[O-])-c1ccc([N+](=O)[O-])cc1/C2=N/NC(N)=S	72.8% (inactive)
c1ccc(-c2nn(-c3ccccc3)[n+](-c3ccccc3-c3ccccc3)n2)cc1	18.9% (inactive)
CC(C)(C#N)N1CCN(c2ccccc2Cl)CC1	91.4% (inactive)
O=C(CCN1CCCC1)Nc1ccc2c(NCc3ccc(F)cc3)c3ccccc3nc2c1	-32.5% (active)
COc1ccc(/C=N/C2=C(C#N)C(c3ccccc3[N+](=O)[O-])c3ccc4ccccc4c3O2)cc1 (stereo not given)	106% (inactive)
Cc1n[nH]c(C)c1-c1c(C)n[nH]c1C	4.99% (active)
Nc1c(Cl)cc([N+](=O)[O-])cc1Br	93.7% (inactive)
COc1cccc(CNCCN2C(=O)c3ccc4c5c(ccc(c35)C2=O)C(=O)N(CCNCc2cccc(OC)c2)C4=O)c1	97.8% (inactive)
NC(=O)CN1CCN(c2ccccc2Cl)CC1	101% (inactive)
CN1CCN(c2cc(F)c(NC3=C(Cl)C(=O)c4ncccc4C3=O)c(F)c2)CC1	61.9% (inactive)
O=S(=O)(NCCNc1nccc(-c2c(-c3ccc(F)c(O)c3)nc3occn23)n1)c1ccccc1	62.1% (inactive)
CC1(C)[C@H](O)CC[C@]2(C)[C@@H]1CC[C@@]13C[C@@H](CC[C@H]12)[C@@](O)(CO)C3	105% (inactive)
CS(=O)(=O)c1ccc(-c2cc(-c3nnc(SCC(=O)Nc4ccc(C(=O)/C=C/c5ccc(Cl)cc5)cc4)n3-c3ccccc3)c3ccccc3n2)cc1	106% (inactive)
COc1cc(OC)c(/C=C/C(=O)c2ccc(Nc3ncnc4ccccc34)cc2)c(OC)c1	38.3% (inactive)
O=[N+]([O-])c1cccc(-c2nc(-c3ccc(Cl)cc3Cl)cn2-c2ccccc2)c1	-1.15% (active)
CC(=O)OCCCCCNc1ccccc1	107% (inactive)
c1ccc(-c2nn(-c3ccccc3)[n+](-c3cccc4ccccc34)n2)cc1	20.8% (inactive)
FCc1nc2nc(Cl)c(Cl)nc2[nH]1	104% (inactive)
Cc1cc2nc(-c3ccccc3)c(-c3ccccc3)nc2cc1C	104% (inactive)
c1ccc2c(-c3c4ccsc4cc4[nH]c5ccccc5c34)c[nH]c2c1	65.6% (inactive)
CN1CCCC1=Nc1ccccc1	110% (inactive)
COc1ccc(-c2nc3sccn3c2/C=C/C(=O)c2cc(OC)c(OC)c(OC)c2)cc1	71.2% (inactive)
